Source: PubChem BioAssay AID1159580 (chemical genetic matrix, 2015)
Among all 5,500 compounds or so, about 2,000 (36%) were called active. Not shown: some 18% with an inconclusive outcome. Rule as the data show it: active = normalized growth mostly below about 0.91 (no sharp cut-off); inconclusive = no clear call, values can overlap the other calls; inactive = mostly above about 0.92. The list shows a part of the results.

Experiment: chemical genetic growth profiling, strain panel (AID 1159580);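 also: tested at 20 µM; growth read once vehicle control cultures reached saturation at 30 °C; 1 = growth at the plate median or of vehicle wells; lower values mean less growth of the strain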
Conditions: S. cerevisiae deletion strains, growth OD

Measured: normalized growth

CN1CCc2cc3c(cc2[C@H]1C1OC(=O)c2c1ccc1c2OCO1)OCO3 (stereo partly specified)
inactive: locus YAL021C, strain ccr4, hits give low values 1.01 | locus YAL026C, strain drs2, hits give low values 0.989 | locus YAL030W, strain snc1, hits give low values 0.982 | locus YBL061C, strain skt5, hits give low values 0.982 | locus YBR009C, strain hhf1, hits give low values 0.989 | locus YBR023C, strain chs3, hits give low values 0.972 | locus YBR171W, strain sec66, hits give low values 0.997 | locus YBR231C, strain swc5, hits give low values 0.993 | locus YBR279W, strain paf1, hits give low values 0.993 | locus YCL011C, strain gbp2, hits give low values 0.985 | locus YCL016C, strain dcc1, hits give low values 0.981 | locus YCL061C, strain MRC1, hits give low values 0.993 | locus YCL069W, strain vba3, hits give low values 0.986 | locus YCR088W, strain abp1, hits give low values 0.98 | locus YDL005C, strain med2, hits give low values 0.988 | locus YDL040C, strain nat1, hits give low values 0.99 | locus YDR001C, strain nth1, hits give low values 0.986 | locus YDR069C, strain doa4, hits give low values 0.974 | locus YDR137W, strain rgp1, hits give low values 0.971 | locus YDR159W, strain sac3, hits give low values 0.976 | locus YDR195W, strain ref2 0.957 | locus YDR297W, strain sur2, hits give low values 0.987 | locus YDR334W, strain swr1, hits give low values 0.981 | locus YDR335W, strain msn5, hits give low values 0.996 | locus YDR392W, strain spt3, hits give low values 0.905 | locus YEL003W, strain gim4, hits give low values 0.991 | locus YEL037C, strain rad23, hits give low values 0.971 | locus YEL061C, strain CIN8 (second series), hits give low values 0.973 | locus YER015W, strain faa2, hits give low values 0.982 | locus YER016W, strain bim1, hits give low values 0.989 | locus YER111C, strain swi4, hits give low values 0.991 | locus YER155C, strain BEM2 (second series), hits give low values 0.968 | locus YFR010W, strain ubp6, hits give low values 0.977 | locus YGL167C, strain pmr1, hits give low values 0.98 | locus YGL173C, strain kem1, hits give low values 0.988 | locus YGL227W, strain vid30, hits give low values 0.976 | locus YGL240W, strain doc1, hits give low values 0.983 | locus YGL253W, strain hxk2, hits give low values 0.987 | locus YHR013C, strain ard1, hits give low values 0.959 | locus YHR027C, strain rpn1, hits give low values 0.993 | locus YHR030C, strain SLT2, hits give low values 0.985 | locus YHR079C, strain IRE1, hits give low values 0.989 | locus YHR142W, strain chs7, hits give low values 1.01 | locus YJL092W, strain hpr5, hits give low values 0.991 | locus YJL095W, strain BCK1 (second series), hits give low values 0.988 | locus YJL095W, strain BCK1, hits give low values 0.987 | locus YJL115W, strain asf1, hits give low values 0.983 | locus YJL129C, strain trk1, hits give low values 0.975 | locus YJL154C, strain vps35, hits give low values 0.985 | locus YJL164C, strain tpk1, hits give low values 1.01 | locus YJL166W, strain qcr8, hits give low values 0.999 | locus YJL187C, strain SWE1, hits give low values 0.986 | locus YJR066W, strain TOR1, hits give low values 0.93 | locus YKL160W, strain elf1, hits give low values 1.01 | locus YKR026C, strain gcn3, hits give low values 0.979 | locus YKR091W, strain srl3, hits give low values 0.99 | locus YLL001W, strain dnm1, hits give low values 0.987 | locus YLL026W, hits give low values 0.983 | locus YLL041C, strain sdh2, hits give low values 0.994 | locus YLR027C, strain aat2, hits give low values 0.976 | locus YLR113W, strain HOG1, hits give low values 0.987 | locus YLR221C, strain rsa3, hits give low values 0.989 | locus YLR258W, strain gsy2, hits give low values 0.988 | locus YLR262C, strain YPT6 (second series), hits give low values 0.97 | locus YLR320W, strain mms22, hits give low values 0.993 | locus YLR342W, strain FKS1, hits give low values 0.983 | locus YLR357W, strain rsc2, hits give low values 0.997 | locus YLR370C, strain arc18, hits give low values 0.983 | locus YLR384C, strain iki3, hits give low values 0.976 | locus YML120C, strain ndi1, hits give low values 0.981 | locus YMR058W, strain fet3, hits give low values 0.969 | locus YMR125W, strain sto1, hits give low values 0.973 | locus YMR129W, hits give low values 0.995 | locus YMR205C, strain PFK2, hits give low values 0.98 | locus YMR231W, strain pep5, hits give low values 0.987 | locus YNL071W, strain lat1, hits give low values 0.989 | locus YNL183C, strain NPR1, hits give low values 0.94 | locus YNL209W, strain ssb2, hits give low values 0.985 | locus YNL248C, strain rpa49, hits give low values 0.993 | locus YNL322C, strain KRE1 (second series), hits give low values 0.987 | locus YNR049C, strain mso1, hits give low values 0.99 | locus YOR001W, strain rrp6, hits give low values 1.01 | locus YOR070C, strain gyp1, hits give low values 0.973 | locus YOR080W, strain dia2, hits give low values 0.994 | locus YOR083W, strain WHI5, hits give low values 1.01 | locus YOR106W, strain vam3, hits give low values 0.99 | locus YOR231W, strain MKK1, hits give low values 0.977 | locus YOR265W, strain rbl2, hits give low values 0.99 | locus YOR270C, strain vph1, hits give low values 0.947 | locus YOR290C, strain snf2, hits give low values 0.974 | locus YPL051W, strain arl3, hits give low values 1 | locus YPL078C, strain atp4, hits give low values 1.01 | locus YPL106C, strain sse1, hits give low values 0.967 | locus YPL240C, strain hsp82, hits give low values 0.996 | locus YPL256C, strain CLN2, hits give low values 0.968

Cc1c(C(=O)c2cccc3ccccc23)c2cccc3c2n1[C@H](CN1CCOCC1)CO3
inactive: locus YAL013W, strain DEP1, hits give low values 0.978 | locus YAL040C, strain CLN3, hits give low values 1.01 | locus YCL061C, strain MRC1 (second series), hits give low values 0.986 | locus YDR363W, strain ESC2, hits give low values 0.973 | locus YER002W, strain NOP16, hits give low values 0.998 | locus YMR307W, strain GAS1, hits give low values 1.01 | locus YNL153C, strain GIM3, hits give low values 0.983 | locus YNL175C, strain NOP13, hits give low values 0.992 | locus YNL197C, strain WHI3, hits give low values 0.988 | locus YNL224C, strain SQS1, hits give low values 1.02 | locus YOR083W, strain WHI5 (second series), hits give low values 1.02
